Molecules are shown by their SMILES.

This test concerns HepG2. Kind of test: GSK_TCMDC: Percent inhibition of human HepG2 cell line. Test compounds present at 10uM. It counts as functional.
The Inhibition is the change of the read-out against control, counted positive when it falls. The low end stands for a response near the control, the high end for a response far below the control. Regarding `CCOC(=O)CCCOc1cc(Cc2cnc(N)nc2N)cc(OC)c1OC`, the Inhibition is recorded as 12%. `O=C(N[C@@H](Cc1ccccc1)C(=O)NCc1cccc2ccccc12)c1ccc(O)c(-c2ccc(Cl)c(Cl)c2)c1` gave an Inhibition of 0%.

`COCCN1CCC(NCC(C)(C)c2nc(-c3ccc(Cl)c(O)c3)c(-c3ccncc3)[nH]2)CC1.Cl`: the Inhibition came out at 0%. `O=C(Nc1cc(Cl)ccc1Cl)N[C@H]1CCN(CCCCCNC(=O)C2CC2c2ccc(Cl)c(Cl)c2)C1` (stereo partly specified): the Inhibition is reported as 49%.

`COC(=O)c1cccc(CNCc2ccc(-c3ccc(-c4nc5cc(F)ccc5[nH]4)s3)cc2)c1.O=C(O)C(F)(F)F` gave an Inhibition of 4%. The figure for `Cc1c(Br)cc2nc(-c3ccc(C(=O)NC4CCN(Cc5ccccc5)CC4)cc3)[nH]c2c1C` is 4%. Under `Cl.N=C(NCCCCC1CCCCC1)c1cccc(C(=N)NCCCCC2CCCCC2)n1` stands 99%. As for `Cc1ccc(OC2CCN(CCCCC3(C)C(=O)Nc4ccccc43)CC2)cc1.Cl` (stereo unspecified), the Inhibition turned out to be 63%. The compound `COc1ccc(C=NNc2nc3ccccc3[nH]2)cc1O` returned an Inhibition of 15%. The compound `CCCCOc1cc(C)nc2ccc(NC(=O)COCC(=O)Nc3ccc4nc(C)cc(OCCCC)c4c3)cc12` yielded an Inhibition of 0%. For `O=C(Nc1ccc(-c2nc3ccccc3[nH]2)cc1)c1ccc(Cl)c([N+](=O)[O-])c1`, the Inhibition was found to be 6%. For `Nc1c(Cl)cc(C(O)CNCCCCCCOCCc2ccc(CO)s2)cc1Cl.O=C(O)/C=C/C(=O)O` (stereo unspecified), the Inhibition is 1%.

Take `Cc1ccc(O)c(Nc2c3c(c(C#N)c4nc5ccccc5n24)CCC3)c1`: the Inhibition was 7%. Under `COc1ccc2ncc(Cl)c(CCN3CCC(NCc4ccc5c(n4)NC(=O)CO5)CC3)c2c1.Cl` stands 25%. Take `Cc1ccccc1C1CCN(c2ncc(C(=O)Nc3ccccc3)cc2Cl)CC1.O=C(O)C(F)(F)F`: the Inhibition is reported as 29%. For `Cc1ccc(NCC(=O)Nc2ccc(F)c(Cl)c2)cc1S(=O)(=O)N1CCOCC1`, the Inhibition is recorded as 2%. Turning to `CO/C(=C\C=C\c1cc2cc(Cl)c(Cl)cc2[nH]1)C(=O)NCCCN1CCN(c2cccc(Cl)c2)CC1`, the Inhibition was determined as 58%. Consider `CCN1CCC(N(Cc2ccc(-c3ccc(C(F)(F)F)cc3)cc2)C(=O)Cn2c(CCc3cccc(F)c3F)cc(=O)c3ccccc32)C1.O=C(O)C(O)C(O)C(=O)O` (stereo unspecified), for which the Inhibition is recorded as 43%. On to `Cn1cncc1-c1ccc2c(-c3ccsc3)cnc(N)c2c1`, for which the Inhibition came out at 41%. Under `CC1CCN(c2nc(C(=O)Nc3cccc4c3CCCC4)c(C(C)C)s2)CC1.O=C(O)C(F)(F)F` stands 14%. `COc1ccc(NS(=O)(=O)c2cc(NC(=O)Cn3ccccc3=O)ccc2N2CCCCC2)cc1` registered an Inhibition of 20%. `Cl.Clc1ccc(OCc2ccccc2)c(Cc2ccc(-c3nc4cnccc4[nH]3)o2)c1`: the Inhibition worked out at 2%. `O=C(Nc1cc(C(F)(F)F)cc(C(F)(F)F)c1)N1CCC(CCN2CCC(c3c[nH]c4ccccc34)CC2)CC1` gave an Inhibition of 17%. For `COc1cc(/C=C/C(=O)NCC(CCNc2cc(=O)c3ccccc3[nH]2)NCc2cc(Br)cc(Br)c2)cc(OC)c1` (stereo unspecified), the Inhibition is recorded as 0%. Under `Cc1ccc(O)cc1Nc1ccnc2cc(-c3ccncc3)ccc12.Cl` stands 16%; under `COc1ccc(CCN(Cc2cccs2)C(=O)c2cc3sccc3n2C)cc1OC`, 0%.

In the case of `CC(C)COc1ccc(Cl)cc1Nc1nc(-c2nc3ccccc3[nH]2)cs1.Cl`, the Inhibition was 2%. Compound `Cc1cc(N/N=C/c2ccccc2[N+](=O)[O-])c2cc(F)ccc2n1` came in with an Inhibition of 18%.

Compound `O=C(O)C(F)(F)F.Oc1ccc(-c2nc3c(N4CCN(Cc5ccccc5)CC4)cccc3n2C2CCNCC2)cc1` displayed an Inhibition of 0%.

In turn, `COc1ccccc1NC(=O)Nc1cccc(-c2cccc(-c3nc4cc(C(F)(F)F)ccc4[nH]3)c2)c1` gave an Inhibition of 21%. Under `CCN1CCN(c2cc(C)c3cc(NC(=O)c4ccc([N+](=O)[O-])c(C)c4)ccc3n2)CC1` stands 8%; under `Cc1noc(C)c1-c1ccc2c(Nc3cccc4c3-c3ccccc3C4=O)c(C(=O)NCc3ccccc3I)cnc2c1`, 27%; under `COC(=O)c1c(C#N)c(OC)cc(O)c1CSC[C@H](Nc1nc(-c2ccc([N+](=O)[O-])cc2)cs1)C(=O)NCCN1CCCCC1`, 5%.

For the compound `FC(F)(F)c1ccc2[nH]c(-c3ccc(-c4cccc(CN5CCC(CCN6CCCCC6)CC5)c4)cc3)nc2c1.O=C(O)C(F)(F)F`, the Inhibition is reported as 100%. In the case of `COc1ccccc1CCNc1nc(C)cc(N[C@@H](Cc2ccccc2)C(=O)NCCCOC(C)C)n1.O=C(O)C(F)(F)F`, the Inhibition is given as 10%. The figure for `Cc1ccc(CN2CCC(Oc3cccc(NC(=O)c4ccc(C(F)(F)F)cc4)c3)CC2)cc1.O=C(O)C(F)(F)F` is 37%.
